Compound activity from PubChem BioAssay.
Autofluor counter: flagged as autofluorescent in microsphere protease counterscreen; AID 624483; fluorescence intensity (concentration not given with the values); 360,000 tested, 3.1% active; compound autofluorescence counterscreen, microsphere flow cytometry; stronger effect = higher value; in the data active = fluorescence intensity above about 16000; inconclusive = no clear call, values can overlap the other calls
DUSP3 inh: blocks human VHR1 dual specificity phosphatase. P51452. recombinant VHR phosphatase, pNPP absorbance. inhibition, % at 13.3 µM. 290,000 tested, 0.52% active. AID 1654; in the data active = inhibition above about 50%
Target sequence (P51452 whole entry, looked up): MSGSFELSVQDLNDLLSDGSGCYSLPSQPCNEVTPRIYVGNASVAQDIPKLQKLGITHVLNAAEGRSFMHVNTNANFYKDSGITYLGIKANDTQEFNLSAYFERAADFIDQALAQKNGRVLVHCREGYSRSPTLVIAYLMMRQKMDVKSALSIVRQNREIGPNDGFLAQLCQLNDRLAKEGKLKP
BoNT A protease: inhibitors of Botulinum neurotoxin A light chain protease. multiplex microsphere protease substrate cleavage, flow cytometry. inhibition, % at 10 µM. 360,000 tested, 0.17% active. AID 588499; note: plate controls were buffer without enzyme for full effect and enzyme alone for no effect
Anthrax LF prot: blocks Bacillus anthracis lethal factor protease | P15917 | multiplex microsphere protease cleavage assay, LF | inhibition, % at 10 µM | 360,000 tested, 0.12% active | AID 588501; note: plate controls were buffer without enzyme for full effect and enzyme alone for no effect
MazF activator: MazEF (E. coli) toxin RNase activation. 350,000 tested, 0.32% active. P0AE70. FAM/BHQ RNA-DNA oligo cleavage fluorescence, 5 h. activation, % at 20 µM; in the data active = activation above about 50%
Target sequence (P0AE70 whole entry, looked up): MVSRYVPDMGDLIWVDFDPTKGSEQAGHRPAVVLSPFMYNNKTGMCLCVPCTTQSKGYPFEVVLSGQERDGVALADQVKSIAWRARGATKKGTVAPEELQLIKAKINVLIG
BoNT F protease: BoNT F light chain protease inhibition | AID 588497 | inhibition, % at 10 µM | 360,000 tested, 0.22% active | Multiplex microsphere protease cleavage assay, flow cytometry; in the data active = inhibition above about 35%, passing the limit was not always enough; inconclusive = no clear call, values can overlap the other calls; note: plate controls were buffer without enzyme for full effect and enzyme alone for no effect
Active calls of the source: *; ? = inconclusive; / = no result given. A selection: hits, their analogues and other compounds. The true share with any hit is near 4.1%. Cut-off read from the data, not from the text of the source, unless noted: active = inhibition above about 30%; inconclusive = no clear call, values can overlap the other calls; inactive = below that.

SMILES | Autofluor counter | DUSP3 inh | BoNT A protease | Anthrax LF prot | MazF activator | BoNT F protease
Fc1ccc2c(c1)C1C=CCC1C(c1cc3c(cc1Br)OCO3)N2 (stereo not drawn) | 19890* | 14.7 | ? | -8.8 | -7.5 | 6.2
COc1ccc(NC(=O)CN(C)C(=O)c2ccc3c(c2)OCCO3)cc1 | ? | / | -1.8 | -1.1 | -4.0 | -2.6
O=C1CCCN1CC(O)CS(=O)(=O)c1ccc(Cl)cc1 (stereo not drawn) | 22765* | 21.3 | 1.2 | 0.9 | 2.2 | 0.4
CN(CC(=O)Nc1nc2ccccc2s1)S(=O)(=O)c1ccc(Br)cc1 | 21220* | 11.3 | 3.2 | 0.0 | -15.5 | 3.5
CCOC(=O)c1c[nH]c2c3c(ccc2c1=O)CCCC3 | 21559* | 12.0 | -4.7 | 2.4 | 4.6 | -7.5
O=c1ccc(S(=O)(=O)N2CCCC2)cn1Cc1nc(-c2ccc(F)cc2)no1 | 57271* | / | -213.0 | -56.3 | 0.6 | -372.7
O=C(Nc1cccc(Cl)c1)Nc1ccccc1C(=O)O | 8318 | -12.8 | -7.6 | 4.7 | -4.0 | -30.1
Cc1nc2cc(-c3cccc(F)c3)nn2c(C)c1CCC(=O)N1CCC2(CC1)OCCO2 | ? | 6.6 | ? | ? | 4.3 | -6.9
CC(C)(C)C(=O)Nc1ccc(C(=O)Nc2cccnc2)cc1 | 23774* | 26.4 | -2.1 | -3.0 | 9.0 | -0.1
O=C1Nc2ccc(Br)cc2C12NNc1ccccc1O2 (stereo not drawn) | 4049 | 24.2 | -0.1 | -0.1 | 83.7* | -2.9
Cn1c(=O)c2c(ncn2CC(O)CO)n(C)c1=O (stereo not drawn) | 6303 | 8.6 | -0.4 | -6.5 | 4.8 | -2.2
O=C1c2ccccc2C(=O)N1CCCCN(C(=O)c1cc([N+](=O)[O-])cc([N+](=O)[O-])c1)c1ccc(Cl)cc1 | 6268 | 17.3 | 0.1 | -5.5 | 1.4 | -10.1
Cc1noc(C)c1C(=O)N1CCC1(C)C(=O)NS(=O)(=O)c1cccc(OC(F)F)c1 (stereo not drawn) | 3059 | / | -0.3 | 1.3 | / | -3.9
c1csc(CNCCN2CCOCC2)c1 | 16263* | 7.8 | 0.5 | -2.2 | -2.1 | -0.3
CCOc1ccc(C2c3cc(OC)c(OC)cc3CC(=O)N2c2ccccc2)cc1 (stereo not drawn) | 20080* | 32.1 | 4.8 | -1.1 | 6.4 | 7.4
Cc1ccc(/C=N/NC(=S)NCCc2ccccc2)s1 | 4496 | -9.5 | -1.3 | -2.6 | 2.5 | -5.9
Cc1ccc(NC(=O)CCc2nnc3ccc(N4CCC(C)CC4)nn23)nc1 | 6120 | 12.5 | 0.0 | -1.4 | 4.2 | 4.1
COCCCNC(=O)C1CCCN(S(=O)(=O)c2cccc3nsnc23)C1 (stereo not drawn) | 5238 | 52.7* | 0.6 | -1.1 | -1.2 | 0.4
Cc1ccc(N=Cc2nc(/C=C/c3cccc([N+](=O)[O-])c3)oc2O)cc1 | 22530* | 32.9 | ? | 8.6 | 21.1 | 5.4
CCC(CO)NC(=O)c1cc2c(s1)CCC2 (stereo not drawn) | 3242 | 3.0 | 0.6 | 0.2 | -3.1 | -3.9
Cn1c(C(=O)NCc2cccnc2)cc2sc(Cl)cc21 | 20564* | 10.8 | 0.9 | 1.6 | 0.8 | 2.8
CN(CC(=O)O)S(=O)(=O)c1cc(Cl)ccc1Cl | 7073 | 9.6 | -1.3 | 0.8 | -5.3 | -11.8
O=C(OCc1ccccc1)C1=NNC2C(=O)N(c3ccccc3)C(=O)C12 (stereo not drawn) | 9784 | -7.9 | -0.1 | -5.0 | 4.7 | -4.9
Cc1cc(C)cc(NC(=O)C2CCN(S(=O)(=O)c3ccc4[nH]c(=O)ccc4c3)CC2)c1 | 6098 | 13.4 | 0.0 | -2.2 | 17.5 | -2.3
CCOC(=O)c1c(NC(=O)CSc2nc3ccccc3o2)sc(C)c1C | 19163* | -15.9 | ? | -4.0 | -12.6 | 5.4
SMILES | Autofluor counter | DUSP3 inh | BoNT A protease | Anthrax LF prot | MazF activator | BoNT F protease
CCc1ccccc1N(C)S(=O)(=O)c1cc(-c2cc(C)no2)ccc1OC | 5896 | -17.2 | 0.2 | 1.0 | 5.4 | -0.1
Cc1ccc(C(=O)NC(=S)N2CC(C)OC(C)C2)cc1[N+](=O)[O-] (stereo not drawn) | 23557* | 14.0 | -0.8 | -1.7 | 7.5 | -1.1
c1nc(NC2CCCCC2)c2[nH]cnc2n1 | 19676* | -12.1 | -0.1 | 1.8 | -2.0 | 0.4
O=C(C1COc2ccccc2O1)N1CCCC1 (stereo not drawn) | 20678* | 31.8 | ? | -1.0 | 2.5 | -3.8
CC1CCc2sc(C(=O)NNS(=O)(=O)c3ccc(F)c(F)c3F)cc2C1 (stereo not drawn) | ? | / | -2.7 | -2.5 | -1.5 | -0.5
CCOC(=O)C1(C)CCCN(C(=O)c2ccc(-c3ccccc3)cc2)C1 (stereo not drawn) | 3419 | / | 0.2 | 3.0 | / | 3.5
CC1=NC(Nc2nc(C)c3ccccc3n2)=NC(C)(C)C1 | 24864* | 2.3 | 1.8 | 4.8 | 7.0 | -8.2
COc1ccccc1NC(=O)c1ccc(C(=O)Nc2ccccc2OC)nc1 | 3772 | 16.0 | 2.2 | 7.2 | 52.6* | -15.9
CCCS(=O)(=O)n1nc(-c2ccccc2)cc1N | 4452 | 54.5* | -0.6 | -6.0 | 7.0 | -9.0
Cc1ccc(-c2nnc(-c3ccncc3)n2-c2ccc(C)cc2)cc1 | 21828* | 25.0 | ? | -1.9 | 0.3 | 0.0
COc1ccccc1NC(=O)C1CCN(c2ncccn2)CC1 | 21787* | 7.1 | -0.6 | -3.0 | 0.4 | -1.7
COc1cc(C2=NOC(C(=O)N3CCCCCC3)C2)cc(OC)c1OC (stereo not drawn) | 15348 | 18.6 | 3.7 | -3.7 | 8.1 | 7.7
CCc1ccccc1NC(=O)Cn1nnc(-c2cccnc2)n1 | 22832* | 27.9 | 0.4 | -0.6 | 13.3 | 1.6
Cc1cc(-c2ccccc2)n(-c2ccccc2)n1 | 4096 | 9.2 | -5.8 | -7.9 | 12.2 | -9.6
O=C(Nc1cnccn1)c1ccncc1 | 24053* | 10.0 | -2.9 | -7.2 | 1.7 | -4.4
Fc1ccc(CNC2CN3CCC2CC3)cc1 (stereo not drawn) | 3452 | 4.1 | 1.4 | -8.4 | 3.0 | -11.0
COc1ccc(CN(C(=O)CN2C(=O)COc3ccccc32)C2CCCC2)c(OC)c1 | 21877* | 3.5 | 1.5 | 1.6 | -5.0 | 3.1
COc1ccc(NC(=O)c2ccc(NC(=O)c3cccnc3)cc2)cc1 | 3732 | / | 0.3 | -0.1 | -7.4 | 1.1
Cc1cccn2c(=O)c3cc(C(=O)NCc4cccnc4)c(=N)n(C(C)C)c3nc12 | / | 13.2 | / | / | 4.5 | /
CC(C)C(=O)Nc1cccc(COc2ccccc2CN(Cc2ccccc2)C(=O)OC(C)(C)C)c1 | 3614 | / | 0.3 | 4.4 | -0.3 | -4.1
CCNc1nc(C)nc2c1oc1ccccc12 | 11198 | 25.8 | -0.3 | -1.6 | -3.7 | -5.7
CCOC(=O)C(C)Sc1nnc2n1C(C)(C)Cc1ccccc1-2 (stereo not drawn) | 24062* | 0.0 | ? | -4.2 | -5.7 | -9.2
Cc1c(NC(=O)CSc2nnnn2-c2ccc(F)cc2)c(=O)n(-c2ccccc2)n1C | 4399 | 5.6 | -0.4 | -1.7 | 7.7 | -1.4
CC1CCCN(C(=O)c2ccc3nc[nH]c3c2)C1 (stereo not drawn) | 3548 | 51.9* | 0.8 | 1.3 | 4.2 | 0.2
Cc1ccc(C)c(OCC(=O)Nc2nc3ccc([N+](=O)[O-])cc3s2)c1C | 22520* | 23.2 | ? | -0.9 | 15.7 | -1.1
OC(CSc1nnnn1-c1ccccc1)Cn1c2ccccc2c2ccccc21 (stereo not drawn) | 4461 | / | -0.1 | -6.2 | / | 0.9
COc1ccccc1N1CCN(S(=O)(=O)CCNC(=O)c2cccs2)CC1 | 2824 | / | 0.6 | 2.4 | 5.6 | 2.1
Cc1ccccc1-n1c(SCC(=O)N2CCN(c3ccccc3)CC2)nnc1-c1ccncc1 | 21220* | 6.2 | -0.8 | 0.6 | 4.2 | -0.6
